Measurements from PubChem BioAssay (NCATS).
Values joined by “and” are separate entries in the source; they are usually repeats but may differ in a detail not shown here. Identical values can stand only once. Records with an inconclusive call do not appear. Where a call stands in place of a potency, no number is given. Active and inactive are the calls of the source. The call rests on the fitted dose curve.

Key:
[1] = Cytotoxicity counterscreen for inhibitors of SARS-CoV-2 cell entry (AID 1645845); further: nearly all actives have a fitted effect of over 50% in size
In short: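 HEK293-ACE2 cells (Expi293F stably expressing human ACE2) seeded overnight, then compound for 1 h plus 48 h at 37C. Viability as ATP content by luminescence; normalized to wells with cells and media-only wells.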

[2] = Primary qHTS to identify inhibitors of SARS-CoV-2 cell entry (AID 1645846); further: nearly all actives have a fitted effect of over 45% in size
In short: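 Inhibition of spike-mediated entry was scored in human ACE2-transfected Expi293F cells. Particles were MLV-pseudotyped with Wuhan-Hu-1 S carrying a 19-aa C-terminal deletion; signal was luciferase after two days, scaled between spike PP and fusion-protein-free PP.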

[3] = activity change, negative = inhibition: at 57.1 µM (top of the series) unless noted

Q: Which results are given for `CC(C)Cn1cnc2c(N)nc3ccccc3c21`?
A: Potency [1]: inactive; Potency [2, 3]: inactive; activity change, negative = inhibition [2, 3]: 0.431% [at 27.1 µM]

Q: What does the source list for `O=C(NCC1CCCCN1)c1cc(OCC(F)(F)F)ccc1OCC(F)(F)F` (centres undefined)?
A: Potency [1]: inactive; Potency [2, 3]: inactive; activity change, negative = inhibition [2, 3]: -8.95%

Q: Which Potency [1] does the source give for `CC(C)Cc1ccc(C(C)C(=O)O)cc1` (centres undefined) here?
A: inactive

Q: And the Potency [2, 3]?
A: inactive

Q: What about the activity change, negative = inhibition [2, 3] of the same compound?
A: 0.301%

Q: For `CC(=O)NCCCS(=O)(=O)O`, which Potency [1] is on record?
A: inactive

Q: What about the activity change, negative = inhibition ([2]; SARS-CoV-2 pseudovirus cell entry assay, luminescence, at 27.1 µM (top of the series)) of the same compound?
A: 1.79%

Q: And the activity change, negative = inhibition ([2]; SARS-CoV-2 pseudovirus cell entry assay, luminescence, at 57.1 µM (top of the series))?
A: -6.89%

Q: What does the source list for `COc1ccc2[nH]cc(CCNC(C)=O)c2c1`?
A: Potency [1]: inactive; Potency [2, 3]: inactive; activity change, negative = inhibition [2, 3]: -6.18%

Q: With `Nc1cc(C(Cl)=C(Cl)Cl)c(S(N)(=O)=O)cc1S(N)(=O)=O` as the compound, how does the Potency [1] read?
A: inactive

Q: What about the Potency [2, 3] of the same compound?
A: inactive

Q: What about the activity change, negative = inhibition [2, 3] of the same compound?
A: -25%

Q: With `Nc1ccn([C@@H]2CS[C@H](CO)O2)c(=O)n1` as the compound, how does the Potency [1] read?
A: inactive

Q: What about the Potency [2, 3] of the same compound?
A: inactive

Q: What about the activity change, negative = inhibition [2, 3] of the same compound?
A: -19.3% [at 114 µM]

Q: Which Potency [1] does the source give for `O=S(=O)(O)CCS` here?
A: inactive

Q: What about the Potency [2, 3] of the same compound?
A: inactive

Q: And the activity change, negative = inhibition [2, 3]?
A: 1.92%

Q: With `CC[C@H](C)C(=O)O[C@H]1C[C@H](O)C=C2C=C[C@H](C)[C@H](CC[C@@H](O)C[C@@H](O)CC(=O)O)[C@H]21` as the compound, how does the Potency [1] read?
A: inactive

Q: What about the Potency [2, 3] of the same compound?
A: inactive

Q: And the activity change, negative = inhibition [2, 3]?
A: -12.2%

Q: Which Potency [1] does the source give for `CCOC(=O)C1=C[C@@H](OC(CC)CC)[C@H](NC(C)=O)[C@@H](N)C1` here?
A: inactive

Q: What about the Potency [2, 3] of the same compound?
A: inactive

Q: And the activity change, negative = inhibition [2, 3]?
A: -2%

Q: What does the source list for `Nc1ccn(C[C@@H](CO)OCP(=O)(O)O)c(=O)n1`?
A: activity change, negative = cytotoxicity [1]: 2.99% [at 0.702 µM] (inactive) and 4.32% [at 11.3 µM] (inactive); activity change, negative = inhibition [2, 3]: -18.8% [at 11.3 µM]; outcome [2, 3]: inactive [at 0.702 µM]

Q: For `Nc1ncnc2c1ncn2[C@@H]1O[C@H](CO)[C@@H](O)[C@H]1O`, which Potency [1] is on record?
A: inactive

Q: And the Potency [2, 3]?
A: inactive

Q: What about the activity change, negative = inhibition [2, 3] of the same compound?
A: -8.35%

Q: Which Potency [1] does the source give for `COc1ccc(C(=O)CC(=O)c2ccc(C(C)(C)C)cc2)cc1` here?
A: inactive

Q: And the Potency [2, 3]?
A: inactive

Q: And the activity change, negative = inhibition [2, 3]?
A: -3.57%
